# High-throughput results (PubChem)
# Compounds with a hit are over-represented: about 2.3% of the library has one in this group of screens.
# GLP1R inv ag – GLP-1 receptor (human) inverse agonism | P43220 | HEK293 GLP-1R CRE-luciferase, luminescence, 24 h; GLP-1R form is constitutively active | Potency, µM (titrated, usually from 38.3 µM), for inactives: top-dose activity change, negative = inhibition, usual class: inhibitors | hit rate 1.6% among 410,000; note: % is set by controls: 0 for no effect and ±100 for the full control effect; nearly all actives have a fitted effect of over 55% in size
#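 qHTS in 1536-well format: reporter HEK293 cells expressing constitutive GLP-1R activity in DMEM + 10% Nu serum, 24 hr with compounds at 37 deg C, luminescence read after 12 min with detection reagent.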
# PTHR1 ag – activates the human parathyroid hormone receptor PTHR1 | Q03431 | HEK293 GP2 PTHR1 cells, GloSensor cAMP luminescence, 1 h | Potency, µM (series often up to 115 µM), without a hit: at the highest dose activation, hits mostly activators | hit rate 0.075% among 410,000; note: nearly all actives have a fitted effect of over 55% in size
#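 HEK-293-derived GP2 cells expressing PTHR1 and a GloSensor cAMP reporter, 3,000/well, plated overnight, given luciferin plus IBMX (each 0.5 mM as added) for 1 h at 37 °C, then compound for 1 h at 37 °C. Luminescence was read after 15 min at room temperature.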
# GLS inhibitor – glutaminase GLS (human) inhibition; hit rate 0.21% among 410,000; AID 624170; GLS enzymatic activity, qHTS titration; Potency, µM (doses to about 45.5 µM), inactives show at the top dose activity change, negative = inhibition, most hits filed as inhibitors; O94925; note: % is set by controls: 0 for no effect and ±100 for the full control effect
# Target sequence (O94925 whole entry, looked up): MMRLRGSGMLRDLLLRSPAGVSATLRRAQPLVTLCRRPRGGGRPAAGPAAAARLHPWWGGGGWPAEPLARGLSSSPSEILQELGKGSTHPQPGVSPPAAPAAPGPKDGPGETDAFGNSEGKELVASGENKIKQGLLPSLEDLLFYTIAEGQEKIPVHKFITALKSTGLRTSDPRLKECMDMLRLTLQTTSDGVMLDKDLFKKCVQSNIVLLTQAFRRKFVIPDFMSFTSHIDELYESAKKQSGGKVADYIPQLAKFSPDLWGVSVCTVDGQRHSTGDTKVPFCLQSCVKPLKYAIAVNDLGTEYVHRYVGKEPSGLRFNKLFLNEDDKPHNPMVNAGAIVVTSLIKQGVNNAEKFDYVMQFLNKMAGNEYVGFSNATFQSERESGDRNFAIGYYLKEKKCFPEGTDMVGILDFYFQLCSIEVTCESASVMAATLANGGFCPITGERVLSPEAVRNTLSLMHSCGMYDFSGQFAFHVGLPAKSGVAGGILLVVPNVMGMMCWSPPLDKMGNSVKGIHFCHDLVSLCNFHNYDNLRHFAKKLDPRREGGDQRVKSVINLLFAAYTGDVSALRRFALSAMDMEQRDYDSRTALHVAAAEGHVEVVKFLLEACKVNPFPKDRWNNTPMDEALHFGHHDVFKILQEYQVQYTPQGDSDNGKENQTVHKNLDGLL
#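 Read-out is an Amplex red fluorescence increase coupled through glutamate oxidase and HRP, measured before and after 30 min room-temperature incubation. hKGA is in 45 mM KH2PO4 (pH 8.2) with 0.02% Tween-20; glutamine added as 1mM solution.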
# 12-LOX inh – inhibitors of human 12S-lipoxygenase ALOX12; P18054; purified 12hLO, xylenol orange hydroperoxide absorbance; Potency, µM (doses to about 108 µM), for inactives: top-dose activity change, negative = inhibition, usual class: inhibitors; hit rate 1.1% among 580,000; AID 1671190; note: % is set by controls: 0 for no effect and ±100 for the full control effect
#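 Hydroperoxide product was detected by ferrous iron/xylenol orange as the 573 to 405 nm absorbance ratio. Arachidonic acid at 40 uM (final) was turned over for 30 min at room temperature by 150 nM human 12hLO, pH 7.0 Hepes buffer, after 15 min compound preincubation.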
# GLP-1R agonist – agonists of human GLP-1 receptor. Potency, µM (titrated, usually from 45.6 µM), without a hit: at the highest dose activation, hits mostly activators. HEK293 GLP-1R CRE-luciferase, luminescence, 4-6 h; cells express a hypersensitive GLP-1R form. AID 624172. hit rate 0.007% among 380,000; note: % of control where 0% means no effect
# Glioma ERSR ind – ER stress response induction in glioma; hit rate 0.02% among 420,000; Potency, µM, for inactives: top-dose activation, hits mostly activators; U87-MG GRP78 promoter luciferase reporter, 16 h; note: series mostly up to about 76 µM; % of control where 0% means no effect; nearly all actives have a fitted effect of over 35% in size
#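 Stably transfected U87-MG glioma cells carrying a GRP78-based luciferase sensor; 16 h compound incubation. Luminescence end-point read 10 min after Bright-Glo addition at room temperature.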
# Starred values were filed as active, the others as inactive; i = inactive; ? = inconclusive; . = no result given; [ ] = dose if it differs, or a comment. Calls come from the whole dose curve; as a rule, active = well fitted curve in the direction sought with a large enough effect; inconclusive = small, poorly fitted or top-dose-only effect, or another doubt; inactive = no such curve, though single readings can be large; an effect the other way counts as inactive or inconclusive. Potency is the fitted concentration of half-maximal effect.
SMILES,GLP1R inv ag,PTHR1 ag,GLS inhibitor,12-LOX inh,GLP-1R agonist,Glioma ERSR ind
C=C1C(=O)O[C@H]2C[C@H]1[C@@H](OC(C)=O)C/C(C)=C/CC/C(C)=C\CC[C@]2(C)O,7.08µM*,-58.0%,-3.9%,16.7%,-8.3%,-9.8%
CCOC(=O)C1(CCOc2ccccc2)CCN(Cc2ccc(OC)cc2)CC1,10µM*,i,-0.9%,2.3%,-1.0%,-1.2%
Cc1cc(N2CCN(c3ccc(C(F)(F)F)cc3[N+](=O)[O-])CC2)c2ccccc2n1,7.94µM*,-49.2%,-0.8%,-22.6%,-1.1%,-2.3%
Cc1ccc(-c2csc(N3CCC[C@@H]3C(=O)NCCn3c(-c4ccncc4)nc4ccccc43)n2)cc1,12.6µM*,-18.1%,6.5%,6.8%,-4.2%,-4.9%
COc1ccc(CNC(=O)c2cc3cccc4c3n2CC(C)S4)c(OC)c1 (configuration not stated),7.94µM*,-4.9%,-8.4%,-13.3%,.,-5.9%
CC(C)Cn1c(N)c(C(=O)COC(=O)c2ccccc2C(=O)c2ccccc2)c(=O)n(C)c1=O,?,-36.4%,0.7%,2.9%,14.8%,-3.7%
CN(Cc1ccccc1)C(CNS(=O)(=O)c1ccccc1)c1ccccc1 (configuration not stated),?,-1.8%,-1.9%,-0.6%,26.0%,-4.9%
CC1=C[C@@H](CNCc2ccccc2O)[C@H](C(C)C)C[C@H]1Cc1nc2c(C)cccc2[nH]1,.,.,.,63.1µM*,.,.
O=C(CCN1CCC(c2ccccc2)C1)c1cccc2ccccc12 (configuration not stated),.,.,.,25.1µM*,.,.
CCC(=O)N1CCN(c2nc3c(s2)CC(C(=O)Nc2ccc(OC)c(F)c2)CC3)CC1 (configuration not stated),.,.,.,25.1µM*,.,.
Cn1c(=O)[nH]c(=O)c2c1nc(N1CCCC1)n2CC(O)CO (configuration not stated),.,.,.,1.3%,.,.
CCc1ccc2c(CN3C(=O)C(=O)N(C4CCCC4)C3=O)cc(=O)oc2c1,.,.,.,-27.7%,.,.
COc1ccc(C(=O)NCCc2noc(-c3cccnc3)n2)cc1OC,.,.,.,1.4%,.,.
Cc1ccc(S(=O)(=O)c2nc(-c3ccccc3Cl)oc2N2CCN(C)CC2)cc1,10µM*,i,4.9%,-28.5%,8.3%,-5.0%
CCCN1C(=O)c2cc(C(=O)NCc3ccccc3OC)nn2CC1(C)C(=O)NC1CCCC1 (configuration not stated),.,.,.,2.1%,.,.
O=C(NC(=S)NC(CO)Cc1ccccc1)c1ccc(F)cc1 (configuration not stated),?,i,4.5%,39.8µM*,6.7%,17.7%
CCCCN1C(SCC(=O)Nc2cccc(C(C)=O)c2)=NS(=O)(=O)c2ccccc21,.,.,.,-0.4%,.,.
O=C(CC1CCCC1)Nc1ccc2c(c1)-c1ccccc1C2,.,.,.,8.9%,.,.
COc1ccccc1C(c1c(N)n(C)c(=O)n(C)c1=O)C(C)[N+](=O)[O-] (configuration not stated),-0.9%,i,0.8%,0.0%,5.7%,-0.9%
COc1ccc(-c2cc(C(=O)O)c3ccc(C)c(C)c3n2)cc1OC,.,.,.,-26.9%,.,.
CCOC(=O)N1CCN(C/C(Cl)=C/c2ccccc2)CC1,-7.3%,i,7.6%,2.24µM*,2.7%,3.6%
COC(=O)c1cc(NCc2ccc(C)cc2)ccc1N1CCOCC1,.,.,.,-22.4%,.,.
CCOC(=O)C1(CCCc2ccccc2)CCN(Cc2cnn(C)c2)CC1,?,-21.5%,-0.2%,9.9%,13.5%,-0.4%
O=c1cc(-c2ccccc2)n(S(=O)(=O)c2ccccc2)o1,0.0%,i,24.3%,10µM*,0.7%,2.3%
O=C(c1cnccn1)N1CC(=O)N2[C@H](C1)[C@@H](c1ccc(Br)cc1)[C@@H]2CO,.,.,.,5.62µM*,.,.
SMILES,GLP1R inv ag,PTHR1 ag,GLS inhibitor,12-LOX inh,GLP-1R agonist,Glioma ERSR ind
C=CCOc1ccc(CN(C)CC(O)COc2ccc(CCC(C)=O)cc2)cc1 (configuration not stated),11.2µM*,-13.2%,3.9%,-26.0%,4.4%,-4.8%
CN1CCN(c2ccc(NC(=O)c3ccc4ccccc4c3)cc2)CC1,2µM*,-19.0%,1.9%,?,0.9%,-14.9%
CN(C)c1nc(=NCc2cccs2)ss1,?,-4.1%,?,15.8µM*,0.7%,-13.4%
Cc1ccc(C)c(NC(NC(=O)c2ccc(C(C)(C)C)cc2)C(Cl)(Cl)Cl)c1 (configuration not stated),.,.,.,-3.0%,.,.
Cc1ccc2c(c1)-c1ccccc1C2=Nc1cccc2ccccc12,.,.,.,29.1%,.,.
Cc1ccc2nc(N(CCCN(C)C)C(=O)c3cc(-c4cccs4)nc4ccccc34)sc2c1,2.51µM*,i,-1.1%,-77.6%,3.8%,-14.6%
Cc1ccc(OCCCNCCO)c(Br)c1,3.98µM*,i,2.4%,0.0%,-7.0%,0.2%
CCn1c(CSc2nnc(C3CC3)n2-c2ccccc2)nc2cc(S(=O)(=O)N(C)C)ccc21,.,.,.,10.6%,.,.
Cc1cc(C(=O)CSc2ncnc3ccccc23)c(C)n1CC(F)(F)F,.,.,.,-27.7%,.,.
CCOC(=O)c1cnc(-n2nc(C)cc2C)nc1Nc1ccc(C)cc1,?,i,0.1%,-1.0%,0.1%,-4.9%
Cc1[nH]c(SCC(=O)NCCc2ccc3c(c2)OCCO3)nc1Cc1ccccc1,.,.,.,-15.8%,.,.
COc1cccc(Nc2nc(-c3cccs3)nc3ccccc23)c1,11.2µM*,i,-1.4%,2.4%,27.2%,-2.4%
CC1CCCC=CC2CC(OC(=O)CN(C)C)CC2C(O)C=CC(=O)O1 (configuration not stated),-61.6%,i,-1.8%,-6.7%,-11.4%,3.3%
COc1ccc(CN2CC[C@H](c3nc4ccc(OC)cc4[nH]3)C2)cc1,.,.,.,8.4%[176 µM],.,.
CCCOc1ccc(C(O)C(CN2CCOCC2)c2ccccc2)cc1 (configuration not stated),?,-4.4%[57.5 µM],7.2%,-29.9%,-9.2%,-8.9%
CCCN1CCN(c2cc(C(=O)O)c3cc(NC(=O)C(C)C)ccc3n2)CC1,.,.,.,11.2µM*,.,.
CN(C)c1ccc(/C=C2\SC(=S)N(Nc3ncc(C(F)(F)F)cc3Cl)C2=O)cc1,-1.3%,i,-0.3%,-18.1%,-21.4%,-1.9%
COC(=O)c1cc(NC(=S)NCc2ccc(Cl)cc2)cc(C(=O)OC)c1,?,-27.5%,5.2%,44.7µM*,-4.2%,-5.2%
Cc1cccc(NC(=S)NC(C)(C)CC(C)(C)C)c1,10µM*,-47.8%,11.4%,?,21.5%,0.3%
N=C(N)c1ccnc(Sc2nc3ccccc3[nH]2)c1,.,.,.,-5.8%,.,.
Brc1cccc(/C=N/Nc2cccc3cccnc23)c1,.,.,.,-17.3%,.,.
O=C(Nc1ccc2oc(-c3ccc(F)cc3)cc(=O)c2c1)c1ccco1,.,.,.,-20.6%,.,.
